The record followed here is PubChem BioAssay.

Test [1] has as its target Nuclear receptor coactivator 1 (Homo sapiens) (UniProt Q15788). Briefly: NCOA1 GAL4-fusion reporter inhibition – cell-based, luminescence, quadruplicate, confirmation (AID 588820;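 active means mean inhibition above 46.68%, the untreated control wells mean plus 3 SD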;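 further: 0% = DMSO wells and 100% = gossypol 36 µM treated wells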). The following applies: HEK293 GAL4-SRC1 luciferase reporter, at 3.6 µM, stronger effect = higher value.
A short description of test [2]: repression of VP16-driven luciferase reporter – cell-based, luminescence, high throughput, counter-screen for SRC1 inhibitor project (AID 588824). The following applies: cell-based VP16 transactivation luciferase luminescence; at 3.6 µM; stronger effect = higher value.

Molecules are shown by their SMILES. Values without a mark were called inactive. Activity calls are given as the source filed them. Unless noted, no stated cut-off is given here; in the data, active means inhibition above about 25%; inactive means the rest.

Sequence of Nuclear receptor coactivator 1 (Homo sapiens) (Q15788 whole entry, looked up, the tested form may be a part): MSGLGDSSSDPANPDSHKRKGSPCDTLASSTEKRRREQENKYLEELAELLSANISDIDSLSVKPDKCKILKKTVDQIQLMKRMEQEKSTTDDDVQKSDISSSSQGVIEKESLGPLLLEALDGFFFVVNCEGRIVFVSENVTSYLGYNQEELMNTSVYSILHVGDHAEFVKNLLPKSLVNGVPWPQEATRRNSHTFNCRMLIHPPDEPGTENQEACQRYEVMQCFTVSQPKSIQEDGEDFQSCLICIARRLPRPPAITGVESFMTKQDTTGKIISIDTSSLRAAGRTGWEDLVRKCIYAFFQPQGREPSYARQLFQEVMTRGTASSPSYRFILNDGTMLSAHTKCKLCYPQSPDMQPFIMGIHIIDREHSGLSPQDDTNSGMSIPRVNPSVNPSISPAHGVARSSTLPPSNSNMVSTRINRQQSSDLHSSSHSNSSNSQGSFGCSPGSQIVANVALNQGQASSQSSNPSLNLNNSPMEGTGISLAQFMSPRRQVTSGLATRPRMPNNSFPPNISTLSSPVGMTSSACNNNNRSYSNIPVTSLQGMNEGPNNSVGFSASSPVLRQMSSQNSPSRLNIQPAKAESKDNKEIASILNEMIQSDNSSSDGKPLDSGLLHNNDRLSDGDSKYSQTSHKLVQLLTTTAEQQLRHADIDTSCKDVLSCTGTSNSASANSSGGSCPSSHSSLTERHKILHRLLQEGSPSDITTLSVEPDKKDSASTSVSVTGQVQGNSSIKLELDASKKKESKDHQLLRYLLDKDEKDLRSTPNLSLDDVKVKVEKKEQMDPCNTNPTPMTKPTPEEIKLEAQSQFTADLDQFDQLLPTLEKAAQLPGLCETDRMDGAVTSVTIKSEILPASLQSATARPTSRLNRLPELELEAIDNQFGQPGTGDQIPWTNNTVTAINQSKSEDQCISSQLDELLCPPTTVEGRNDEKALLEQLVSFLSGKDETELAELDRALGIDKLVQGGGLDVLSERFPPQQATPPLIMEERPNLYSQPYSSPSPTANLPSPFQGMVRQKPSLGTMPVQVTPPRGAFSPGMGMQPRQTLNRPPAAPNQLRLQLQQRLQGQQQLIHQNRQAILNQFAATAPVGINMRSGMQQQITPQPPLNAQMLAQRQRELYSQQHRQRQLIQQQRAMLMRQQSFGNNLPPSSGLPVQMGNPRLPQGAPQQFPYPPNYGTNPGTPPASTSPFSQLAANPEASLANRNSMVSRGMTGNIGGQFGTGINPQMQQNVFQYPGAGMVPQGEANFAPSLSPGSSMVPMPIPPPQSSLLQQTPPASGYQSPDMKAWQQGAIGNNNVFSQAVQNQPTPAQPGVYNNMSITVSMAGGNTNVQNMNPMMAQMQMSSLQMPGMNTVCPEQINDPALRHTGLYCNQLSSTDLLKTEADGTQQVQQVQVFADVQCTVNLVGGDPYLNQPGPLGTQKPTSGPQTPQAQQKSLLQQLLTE

What is called inhibition is the drop in the measured response relative to a control, in per cent. Regarding `CCOC(=O)C1=C[C@@H](CC)N(S(=O)(=O)c2ccc([N+](=O)[O-])cc2)[C@H]1c1ccccc1`, the results for the inhibition in test [1] and in test [2] were -2.32% and -3.27%, respectively.

On to `Cn1ncc(Cl)c1C(=O)NCc1cc(C(C)(C)C)n[nH]1`, for which the inhibition in test [1] is -8.52%; in test [2], -4.25%.

On to `O=C(Nc1ccncc1)c1ccc(Cl)c(S(=O)(=O)N2CCc3ccccc32)c1`, for which the inhibition in test [1] was -6.49%; in test [2], 36.8% (active).

In the case of `COc1ccc(-c2cc(N3C(=O)Nc4ccccc4N3O)n[nH]2)c(OC)c1`, the inhibition in test [1] was 25.8%; in test [2] it was 20.1%.

As to `COc1ccc(Nc2ncnc3ccc(C)cc23)cc1`, the inhibition is 26.8% in test [1] and 15.7% in test [2].

As for `CCOC(=O)C1CCN(S(=O)(=O)c2ccc3c(c2)CC(C)N3C(=O)C2CC2)CC1` (stereo not given), the figures for the inhibition in test [1] and in test [2] were -22.1% and 3.71%, respectively.

Take `O=C1NC2(CCN(Cc3ccccc3)CC2)Oc2ccccc21`: the inhibition in test [1] is -21.7%; in test [2], -3.3%.

As to `C[n+]1c2n(c3ccccc31)N=C(c1ccc(Cl)cc1)CS2`, the figures for the inhibition in test [1] and in test [2] were -20.3% and 19.1%, respectively.

Regarding `CCc1ccc(NC(=O)C2CCN(S(=O)(=O)c3ccc4c(c3)CC(C)N4C(C)=O)CC2)cc1` (stereo not given), the inhibition was -7.12% in test [1] and 12.7% in test [2].

With `O=C(OCC(=O)N1CCN(S(=O)(=O)c2ccc(Cl)cc2)CC1)c1cccc(OC(F)F)c1`, the inhibition in test [1] is -50.5%; in test [2], -5.85%.

Consider `CC(=O)Nc1ccc(NC(=O)C(C)OC(=O)CCSc2ccccc2Cl)cc1` (stereo not given), for which the inhibition in test [1] is -6.34%; in test [2] it was 4.67%.

In the case of `CCOC(=O)c1c(-c2ccccc2)csc1NC(=O)c1nn(CC)cc1Br`, the inhibition in test [1] was -4.38%; in test [2], -7.57%.

Regarding `Cc1cccc(NC(=O)CSc2nnc(NC(=O)C3CC3)s2)c1C`, the inhibition was -3.25% in test [1] and 6.7% in test [2].

For `COc1ccc(OC)c(C2=NS(=O)(=O)N(C)C(C(=O)Nc3ccc(F)cc3F)=C2)c1`, the inhibition in test [1] is -0.3%; in test [2] it was 4.07%.

As for `O=C(C[C@H]1C[C@H](C(=O)N2CCOCC2)[C@@]2(CCC3CCCC3)c3[nH]c4ccc(Cl)cc4c3CCN2C1=O)NCCCn1ccnc1`, the inhibition in test [1] is -4.01%; in test [2], 2.48%.

Consider `CCOC(=O)N1CCN(CC(=O)Nc2ccc(F)c(F)c2)CC1`, for which the inhibition was -18.7% in test [1] and -4% in test [2].

Turning to `COc1ccc(CCN(C)C(=O)c2cc(S(=O)(=O)N3CCCCC3)ccc2Cl)cc1OC`, the inhibition in test [1] was -9.24%; in test [2], 8.04%.

For `O=S(=O)(NCC1CN(S(=O)(=O)c2c(F)cccc2F)C1)c1ccc2c(c1)OCCO2`, the inhibition in test [1] was 2.79%; in test [2], 17.9%.

Regarding `CN1C(=O)[C@H](Cc2ccc([N+](=O)[O-])cc2)NC1=S`, the inhibition was 27.2% in test [1] and 26.4% (active) in test [2].

Turning to `O=C(Nc1ccc2c(c1)N(S(=O)(=O)c1cccs1)CCC2)c1c(F)cccc1F`, the figures for the inhibition in test [1] and in test [2] were -8.08% and -5.05%, respectively.

Regarding `COc1ccc(C(=O)Nc2ccc(-c3ccc(C)o3)cc2)cc1S(=O)(=O)N1CCOCC1`, the inhibition is -16.1% in test [1] and 22.2% in test [2].

In the case of `COc1ccc(CNC(=O)c2ccc(N3CCC4(CC3)CC(c3ccc(Cl)cc3)=NO4)c([N+](=O)[O-])c2)cc1`, the inhibition was 6.27% in test [1] and 28.2% (active) in test [2].

Regarding `CN(Cc1ccc(OC(F)F)cc1)C(=O)c1cccc(S(=O)(=O)N2CCN(Cc3ccccc3)CC2)c1`, the results for the inhibition in test [1] and in test [2] were -14% and 35% (active), respectively.

For `Cc1cccc(C)c1NC(=O)C1(C)CCC(=O)N1c1cc(C(C)(C)C)nn1C` (stereo not given), the inhibition in test [1] was -13.6%; in test [2] it was -5.42%.

With `COc1cccc(C(C(=O)NC2CCCC2)N(C(=O)c2ccco2)c2ccc(C(C)=O)cc2)c1OC` (stereo not given), the inhibition is -0.53% in test [1] and -9.34% in test [2].

Take `Nc1c(Cl)ncnc1NCCc1ccc(O)cc1`: the figures for the inhibition in test [1] and in test [2] were -6.45% and 27.9% (active), respectively.

As for `O=c1[nH]nnc2c1ncn2C1OC(CO)C(O)C1O` (stereo not given), the inhibition in test [1] was 0.97%; in test [2], 17.6%.

Take `CC1(C)CC(NCc2ccccc2)CCO1` (stereo not given): the inhibition in test [1] was -24.7%; in test [2] it was -4.92%.

Consider `CCCn1ncc(/C=N/O)c1C`, for which the inhibition is 12.8% in test [1] and 25.9% (active) in test [2].

`CCCCNC(=O)C1(C)CCCCN1C(=O)c1ccc2c(c1)C(C)(C)CCC2(C)C` (stereo not given): the inhibition in test [1] is 7.49%; in test [2], 10.7%.

As to `CC(C)(C)c1ccc(-c2cc(-c3ccccc3O)[nH]n2)cc1`, the figures for the inhibition in test [1] and in test [2] were -42.5% and -28.4%, respectively.

Take `Cc1ccc(S(=O)(=O)NCc2ccc3c(c2)OCO3)cc1C`: the values for the inhibition in test [1] and in test [2] were -20.8% and 1.6%, respectively.

`CC(C)(C)c1ccc(OCCC(=O)NNC(=O)c2ccncc2)cc1`: the inhibition in test [1] was -13.7%; in test [2], -5.17%.

Turning to `CCCCCOc1ccc(/C=C/c2c([N+](=O)[O-])c(=O)n(C)c(=O)n2C)cc1`, the inhibition was 23.6% in test [1] and 22.4% in test [2].

On to `COc1ccc2cc(/C=N/NC(=O)c3ccc(CN(c4ccc(C)c(C)c4)S(C)(=O)=O)cc3)c(Cl)nc2c1`, for which the inhibition was -4.08% in test [1] and 20.7% in test [2].

`CC(C)N1C(=O)c2ccccc2N(Cc2ccccc2)S1(=O)=O`: the inhibition in test [1] was -4.94%; in test [2], 1.81%.

As to `Cc1ccc(C(C(=O)NCc2ccccc2)N(Cc2cccs2)C(=O)c2ccc3c(c2)OCCO3)cc1` (stereo not given), the values for the inhibition in test [1] and in test [2] were -21.8% and -1.97%, respectively.

For the molecule `COc1ccc2c(c1)-c1c(ssc1=S)C(C)(C)N2C(=O)CSC1=NCCS1`, the inhibition is 24.9% in test [1] and 12.4% in test [2].

`CCOc1cccc(/C=N/NC(=O)c2cc(C3CC3)[nH]n2)c1O`: the inhibition is 21.5% in test [1] and 21.7% in test [2].

Regarding `CCN(C(=O)CN1C(=O)S/C(=C\c2cccc(Cl)c2)C1=O)C1CCS(=O)(=O)C1` (stereo not given), the inhibition was 4.59% in test [1] and 4.57% in test [2].

For `CCOc1ccc(CCNC(=O)CSCc2ccc(C)cc2)cc1OCC`, the values for the inhibition in test [1] and in test [2] were -18.5% and -1.5%, respectively.

Take `COc1ccc2sc3c(=O)[nH]c4ccccc4c3c2c1`: the results for the inhibition in test [1] and in test [2] were 55% (active) and 41.4% (active), respectively.

Regarding `COc1cc(NC(=O)c2cccc3c(-c4cnn(C)c4)coc23)cc(OC)c1OC`, the inhibition in test [1] is -26.3%; in test [2], -0.35%.

Turning to `O=[N+]([O-])c1ccc(C[n+]2cccc3c4ccccc4ccc32)cc1`, the results for the inhibition in test [1] and in test [2] were 3.12% and 34.3% (active), respectively.

`Cc1ccn(CC(=O)N/N=C/c2cc([N+](=O)[O-])ccc2O)n1`: the inhibition is 7.62% in test [1] and 9.09% in test [2].

Take `Cc1cnc(C(=O)Nc2cccc3cccnc23)cn1`: the inhibition in test [1] is -34.4%; in test [2], -21.9%.

Consider `CCCCCCn1nc(C(=O)OCC(=O)c2c(N)n(C)c(=O)n(C)c2=O)c2ccccc2c1=O`, for which the inhibition in test [1] was -6.84%; in test [2] it was -3.36%.

For the molecule `CCOC(=O)C(Cc1c(F)cccc1Cl)c1ccno1` (stereo not given), the inhibition in test [1] was -2.31%; in test [2], -14.2%.

For the molecule `Cc1sc2ncn3ncnc3c2c1C`, the values for the inhibition in test [1] and in test [2] were 37.9% and 27.7% (active), respectively.

Turning to `COc1ccccc1NC(=O)c1cc(S(=O)(=O)NC2CCCC2)ccc1F`, the inhibition is 3.42% in test [1] and 5.69% in test [2].

Consider `Cc1ccc(-n2c(C)nn(CC3CC3)c2=O)cc1`, for which the results for the inhibition in test [1] and in test [2] were 2.58% and -3.08%, respectively.

Consider `CCC1(c2ccccc2)NC(=O)N(CC(=O)Nc2ccccc2C(=O)NC2CCCC2)C1=O` (stereo not given), for which the inhibition in test [1] is -5.15%; in test [2], -0.59%.

`COc1cc(S(=O)(=O)NCc2ccccc2Cl)ccc1-n1cnnn1`: the inhibition in test [1] is -9.68%; in test [2] it was -5.92%.

Consider `CCOC(=O)N1CCC(Nc2ncnc3c2cnn3-c2ccc(C)cc2C)CC1`, for which the values for the inhibition in test [1] and in test [2] were -5.68% and 29% (active), respectively.

In the case of `COc1ccc(CCC(=O)Nc2ccc(Cl)c(S(=O)(=O)N3CCCC3)c2)cc1`, the inhibition was 12.1% in test [1] and 27.8% (active) in test [2].

Regarding `CC1Sc2n(c3ccccc3[n+]2C)N=C1c1ccccc1` (stereo not given), the figures for the inhibition in test [1] and in test [2] were -6.75% and 11.7%, respectively.

With `CN(C)CCNC(=O)c1cccc2nc3c(ccc4ccccc43)nc12`, the results for the inhibition in test [1] and in test [2] were 30.5% and 40.4% (active), respectively.

As for `CC(=O)c1sc2nc(C)c3c(c2c1N)CCCC3`, the inhibition in test [1] was 13.4%; in test [2] it was 3.88%.

Consider `O=C(COC(=O)CCC(=O)c1ccccc1)Nc1nnc(-c2ccccc2)o1`, for which the values for the inhibition in test [1] and in test [2] were -19.6% and -8.55%, respectively.

As to `COc1ccc(-c2n[nH]c(=S)n2-c2ccc(C)cc2)cc1`, the inhibition in test [1] is -68.5%; in test [2], -40%.

Consider `CC(=O)c1ccc(S(=O)(=O)N2CCN(CCOc3ccc(Br)cc3)CC2)cc1`, for which the inhibition is 2.32% in test [1] and 25.4% (active) in test [2].

`NC(CO)C(=O)NNCc1ccc(O)c(O)c1O` (stereo not given): the inhibition in test [1] is -18.8%; in test [2], -2.94%.

Turning to `CN1OC[C@@H]2CN(C(=S)NCCc3ccccc3)[C@H](c3ccc(-n4ccnc4)cc3)C[C@@H]21`, the inhibition in test [1] was -1.96%; in test [2] it was -0.23%.

On to `COc1cc2c(cc1OC)C(C)N(C(=O)c1cc3ccccc3o1)CC2` (stereo not given), for which the inhibition was -4.6% in test [1] and 2.25% in test [2].

On to `Cc1cccc(NC(=O)CSCC(=O)N2CCN(Cc3ccc4c(c3)OCO4)CC2)c1`, for which the figures for the inhibition in test [1] and in test [2] were 2.48% and 1.12%, respectively.

For `O=C(NC1CCCC1)C1CCN(C(=O)c2cccc(Cl)c2)CC1`, the results for the inhibition in test [1] and in test [2] were -22.6% and -3.66%, respectively.

In the case of `Cc1cc2c(OCC(O)CNCc3ccco3)cccc2[nH]1` (stereo not given), the figures for the inhibition in test [1] and in test [2] were -14.2% and -11.1%, respectively.

`O=C(c1nnsc1S(=O)c1ccc(Cl)cc1)N1CCOCC1` (stereo not given): the results for the inhibition in test [1] and in test [2] were -24.9% and -6.26%, respectively.

As to `Cc1cc(C)cc(C(=O)Nc2cccc(NC(=O)c3ccco3)c2)c1`, the values for the inhibition in test [1] and in test [2] were -11.1% and 9.42%, respectively.

For the molecule `CCCN(CCC)CCCNC(=O)c1cn(C)c2ccc(S(=O)(=O)N(C)C3CCCCC3)cc2c1=O`, the inhibition in test [1] was -13.7%; in test [2] it was -9.68%.
